# Test results reported in the supplement of paper PMC3545927.
# This is one part of the list. No count for the full screen is at hand.
# B1: HC1694 (peptide)
# chain: CAMKECSQHLAGNASASA
# B2: HC1901 (peptide)
# chain: CATTPCSNSWAGNASASA
# B3: FS-2752 (peptide)
# chain: CARQKREWIKAGNASASA
# B4: FS-2753 (peptide)
# chain: CARQKREWVKAGNASASA
# B5: FS-2119 (peptide)
# chain: CAEKKRKFIKAGNASASA
# B6: HC27 (peptide)
# chain: CAMEECWQHLAGNASASA
# B7: HC1609 (peptide)
# chain: CAYSPGEINRAGNASASA
# B8: HC2351 (peptide)
# chain: CAEVDCHRPSAGNASASA
# B9: HC184 (peptide)
# chain: CARATRKTSEAGNASASA
# B10: FS-2287 (peptide)
# chain: CARPSRSGGRAGNASASA
# B11: HC504 (peptide)
# chain: CATGLIHLHQAGNASASA
# B12: FS-1855 (peptide)
# chain: CARKKKSISLAGNASASA
# B13: FS-3027 (peptide)
# chain: CARPSRSISLAGNASASA
# B14: HC718 (peptide)
# chain: CAQGSRSLTPAGNASASA
# B15: FS-2033 (peptide)
# chain: CARISRSISEAGNASASA
# B16: FS-3190 (peptide)
# chain: CARISRSLHQAGNASASA
# B17: HC1589 (peptide)
# chain: CADQLEQALDAGNASASA
# B18: HC353 (peptide)
# chain: CATHVTGGSAAGNASASA
# B19: HC2114 (peptide)
# chain: CAKDVVCCSMAGNASASA
# B20: CS1 (peptide)
# chain: CADSVDAKPDAGNASASA
# B21: FS-2590 (peptide)
# chain: CARQRRIYKTAGNASASA
# B22: FS-2768 (peptide)
# chain: CARQRRVPGNAGNASASA
# B23: FS-28 (peptide)
# chain: CAGPGRVRRRAGNASASA
# B24: FS-1246 (peptide)
# chain: CAPSPRQARRAGNASASA
# B25: FS-1160 (peptide)
# chain: CARQRRVRRRAGNASASA
# B26: FS-702 (peptide)
# chain: CAPTTRVRRRAGNASASA
# B27: FS-1721 (peptide)
# chain: CARIKKWLEHAGNASASA
# B28: HC13 (peptide)
# chain: CAMEEESQHLAGNASASA
# B29: HC1927 (peptide)
# chain: CATTPCSGSFAGNASASA
# B30: HC1165 (peptide)
# chain: CAVSCQRGYKAGNASASA
# B31: FS-1116 (peptide)
# chain: CAEAYRSRRTAGNASASA
# B32: HC2258 (peptide)
# chain: CAEVVTSTWTAGNASASA
# B33: FS-2491 (peptide)
# chain: CARFRRIRGEAGNASASA
# B34: FS-646 (peptide)
# chain: CADHWRSRRTAGNASASA
# B35: HC2295 (peptide)
# chain: CADHEVVTSTAGNASASA
# B36: FS-2666 (peptide)
# chain: CARFRRSRRTAGNASASA
# B37: HC1778 (peptide)
# chain: CAMEECSQHTAGNASASA
# B38: HC2437 (peptide)
# chain: CASREVPCHRAGNASASA
# B39: HC56 (peptide)
# chain: CATTPTSGSWAGNASASA
# B40: HC2458 (peptide)
# chain: CAETEVPCHRAGNASASA
# B41: FS-1931 (peptide)
# chain: CARSKRSPGGAGNASASA
# B42: FS-3223 (peptide)
# chain: CARKNRSKNQAGNASASA
# B43: FS-2820 (peptide)
# chain: CARSSKDTSTAGNASASA
# B44: FS-1973 (peptide)
# chain: CARSKRSKNQAGNASASA
# B45: FS-1932 (peptide)
# chain: CARSPRSASTAGNASASA
# B46: FS-3089 (peptide)
# chain: CARSPRGVLRAGNASASA
# B47: FS-2183 (peptide)
# chain: CARSKRSLSCAGNASASA
# B48: FS-3178 (peptide)
# chain: CAWSKRSLSQAGNASASA
# Molecular target: furin, P09958
# Assay: furin cleavage Z-score vs untreated control; higher = more cleavage, active = 3.5 or more, inactive = 1 or less, 8 variable residues between constant flanks
# Summary of the method: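 Reactions of 0.01 ml ran for 7.5, 15 or 30 min in 50 mM HEPES pH 7.5 with CaCl2 and NaCl, at 1:10 enzyme:substrate. In them, purified furin acted on bead-held 8-mer peptides fused to a cDNA oligonucleotide. The cleavage Z-score was obtained by lowess-adjusting log sequencing counts of released DNA against furin-free reactions and scaling by median absolute deviation.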
# Chain of furin, P09958 (P09958 whole entry): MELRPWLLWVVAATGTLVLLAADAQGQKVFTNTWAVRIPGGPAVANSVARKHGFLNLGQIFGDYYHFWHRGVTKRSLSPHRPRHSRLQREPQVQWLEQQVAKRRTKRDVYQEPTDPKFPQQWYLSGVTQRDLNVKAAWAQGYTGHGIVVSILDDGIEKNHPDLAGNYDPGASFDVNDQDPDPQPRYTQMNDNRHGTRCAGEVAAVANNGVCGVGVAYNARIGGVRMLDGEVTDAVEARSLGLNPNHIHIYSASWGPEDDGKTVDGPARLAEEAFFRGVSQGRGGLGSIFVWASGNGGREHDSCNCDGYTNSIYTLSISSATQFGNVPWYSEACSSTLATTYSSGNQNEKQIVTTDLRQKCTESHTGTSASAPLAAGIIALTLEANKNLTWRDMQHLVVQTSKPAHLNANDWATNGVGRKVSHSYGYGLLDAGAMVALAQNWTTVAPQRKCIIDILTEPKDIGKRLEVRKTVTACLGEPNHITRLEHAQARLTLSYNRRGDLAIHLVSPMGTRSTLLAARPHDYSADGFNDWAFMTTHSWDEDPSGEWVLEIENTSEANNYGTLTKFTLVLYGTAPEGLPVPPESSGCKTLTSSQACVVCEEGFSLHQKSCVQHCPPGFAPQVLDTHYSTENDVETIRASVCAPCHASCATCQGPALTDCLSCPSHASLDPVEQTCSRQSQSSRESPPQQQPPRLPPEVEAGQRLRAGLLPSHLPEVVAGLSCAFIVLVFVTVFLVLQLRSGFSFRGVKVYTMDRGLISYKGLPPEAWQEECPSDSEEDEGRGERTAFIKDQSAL
Sequence,furin cleavage Z-score (7.5 min),furin cleavage Z-score (15 min),furin cleavage Z-score (30 min)
B1,-0.048 (inactive),-0.457 (inactive),-0.785 (inactive)
B2,0.617 (inactive),0.249 (inactive),1.55
B3,4.32 (active),5.62 (active),9.03 (active)
B4,3.59 (active),6.92 (active),8.88 (active)
B5,-0.691 (inactive),-0.493 (inactive),-0.629 (inactive)
B6,1.1,1.46,0.479 (inactive)
B7,-1.45 (inactive),1.01,-0.452 (inactive)
B8,0.842 (inactive),0.436 (inactive),0.244 (inactive)
B9,-0.121 (inactive),-1.01 (inactive),-1.25 (inactive)
B10,-1.07 (inactive),-0.551 (inactive),-0.606 (inactive)
B11,0.174 (inactive),0.0378 (inactive),-0.549 (inactive)
B12,0.218 (inactive),1.42,3.47
B13,3.14,4.81 (active),5.36 (active)
B14,0.532 (inactive),-0.507 (inactive),0.396 (inactive)
B15,7.46 (active),8.18 (active),7.34 (active)
B16,6.79 (active),8.81 (active),8.11 (active)
B17,-1.05 (inactive),-1.96 (inactive),-1.11 (inactive)
B18,-0.463 (inactive),-0.337 (inactive),-2.02 (inactive)
B19,0.322 (inactive),0.43 (inactive),-1.58 (inactive)
B20,-0.899 (inactive),-0.697 (inactive),-0.815 (inactive)
B21,-1.61 (inactive),-1.71 (inactive),-0.22 (inactive)
B22,1.18,-0.0341 (inactive),0.472 (inactive)
B23,8.24 (active),9.49 (active),7.22 (active)
B24,0.263 (inactive),2.43,2.92

Sequence,furin cleavage Z-score (7.5 min),furin cleavage Z-score (15 min),furin cleavage Z-score (30 min)
B25,6.79 (active),6.89 (active),6.35 (active)
B26,9.76 (active),10.9 (active),9.44 (active)
B27,-1.04 (inactive),0.181 (inactive),1.15
B28,1.19,0.958 (inactive),0.124 (inactive)
B29,-0.645 (inactive),-1.19 (inactive),0.309 (inactive)
B30,-0.75 (inactive),0.637 (inactive),1.1
B31,1.35,1.26,3.71 (active)
B32,2.11,-0.469 (inactive),0.353 (inactive)
B33,-0.28 (inactive),-0.376 (inactive),-0.341 (inactive)
B34,2.11,1.9,3.67 (active)
B35,0.352 (inactive),-1.49 (inactive),1.29
B36,7.49 (active),8.92 (active),6.66 (active)
B37,-0.696 (inactive),1.17,0.869 (inactive)
B38,0.554 (inactive),0.537 (inactive),0.935 (inactive)
B39,-1.1 (inactive),-0.337 (inactive),-0.847 (inactive)
B40,0.00837 (inactive),0.231 (inactive),0.879 (inactive)
B41,9.79 (active),8.88 (active),8.01 (active)
B42,0.698 (inactive),-0.524 (inactive),0.1 (inactive)
B43,-0.514 (inactive),-1.51 (inactive),-0.361 (inactive)
B44,5.82 (active),7.57 (active),6.19 (active)
B45,4.66 (active),5.46 (active),7.33 (active)
B46,-0.934 (inactive),-0.739 (inactive),-0.752 (inactive)
B47,1.81,2.42,5.07 (active)
B48,0.451 (inactive),1.67,2.52
